The results in this text go back to article PMC7862700, “An all-to-all approach to the identification of sequence-specific readers for epigenetic DNA modifications on cytosine”.

What all share (assay): DAPPL (digital affinity profiling via proximity ligation, sequencing); 10 mM Tris-HCl pH 7.5, 50 mM NaCl, 1 mM DTT, 4% glycerol, room temperature, 30 min; GST-TFs on glutathione beads, 16-mer random dsDNA library, 0.1% formaldehyde crosslink after washing; high values mean tight binding
In one test the target is T1, FEV (Homo sapiens, UniProt Q99581 1-238).
T1 sequence: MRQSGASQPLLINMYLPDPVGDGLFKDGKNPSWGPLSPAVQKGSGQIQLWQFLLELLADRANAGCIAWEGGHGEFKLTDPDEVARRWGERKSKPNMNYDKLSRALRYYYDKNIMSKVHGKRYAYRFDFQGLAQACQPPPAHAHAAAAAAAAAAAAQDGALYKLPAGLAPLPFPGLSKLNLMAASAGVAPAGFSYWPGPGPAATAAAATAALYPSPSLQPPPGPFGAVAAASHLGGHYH
The conditions noted are these: protein: recombinant; tags: N-terminal GST; dsDNA, one strand shown. In outline: (§1)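 Yeast served to express human transcription factors as GST fusions, which were then captured on glutathione beads and labelled with DNA barcodes. Pooled with a tag-only sample, they were incubated with 200 nmole of a 16-mer random double-stranded DNA library for 30 min at room temperature in Tris/NaCl/DTT/glycerol buffer, washed, crosslinked with 0.1% formaldehyde, ligated by proximity, amplified by PCR and sequenced. Dividing each hexamer's read frequency for a factor by its frequency for the tag-only sample gives the binding signal.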

Another test concerns the target ETV5 (Homo sapiens, UniProt P41161 1-510). Particulars: protein: recombinant; tags: N-terminal GST; dsDNA, one strand shown. In short, it runs like this: as §1
Another test concerns the target HSF1 (Homo sapiens, UniProt Q00613 1-529). The conditions noted are these: protein: recombinant; tags: N-terminal GST; chain copies: 3; dsDNA, one strand shown. In outline: as §1
The target in the next test is T2, SPIC (Homo sapiens, UniProt Q8N5J4 1-248).
T2 sequence: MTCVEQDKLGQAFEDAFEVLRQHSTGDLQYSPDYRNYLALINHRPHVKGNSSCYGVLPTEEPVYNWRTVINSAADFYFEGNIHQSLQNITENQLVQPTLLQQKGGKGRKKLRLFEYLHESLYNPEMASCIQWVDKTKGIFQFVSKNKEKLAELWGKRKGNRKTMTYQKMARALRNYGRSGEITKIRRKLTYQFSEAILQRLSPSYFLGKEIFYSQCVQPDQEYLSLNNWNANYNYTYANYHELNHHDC
Particulars: protein: recombinant; tags: N-terminal GST; dsDNA, one strand shown. In short, it runs like this:
as §1

For another test, the target named is ELF4 (Homo sapiens, UniProt Q99607 1-663). The conditions noted are these: protein: recombinant; tags: N-terminal GST; dsDNA, one strand shown. In short, it runs like this:
as §1

Another test addresses T3, ELK4 (Homo sapiens, UniProt P28324-2 1-405).
T3 sequence: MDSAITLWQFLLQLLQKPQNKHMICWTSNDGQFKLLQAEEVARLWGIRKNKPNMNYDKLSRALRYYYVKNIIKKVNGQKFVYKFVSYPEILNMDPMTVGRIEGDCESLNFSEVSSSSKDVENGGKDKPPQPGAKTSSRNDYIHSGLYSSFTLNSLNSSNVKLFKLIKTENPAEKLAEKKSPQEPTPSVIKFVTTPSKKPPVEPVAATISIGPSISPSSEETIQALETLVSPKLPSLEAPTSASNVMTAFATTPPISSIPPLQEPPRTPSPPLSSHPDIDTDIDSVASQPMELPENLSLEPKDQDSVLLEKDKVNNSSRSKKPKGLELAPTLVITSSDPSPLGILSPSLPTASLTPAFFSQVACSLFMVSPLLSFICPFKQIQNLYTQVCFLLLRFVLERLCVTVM
The conditions noted are these: protein: recombinant; tags: N-terminal GST; dsDNA, one strand shown. In short, it runs like this: as §1

A further test addresses T4, ETV2 (Homo sapiens, UniProt O00321 1-342).
T4 sequence: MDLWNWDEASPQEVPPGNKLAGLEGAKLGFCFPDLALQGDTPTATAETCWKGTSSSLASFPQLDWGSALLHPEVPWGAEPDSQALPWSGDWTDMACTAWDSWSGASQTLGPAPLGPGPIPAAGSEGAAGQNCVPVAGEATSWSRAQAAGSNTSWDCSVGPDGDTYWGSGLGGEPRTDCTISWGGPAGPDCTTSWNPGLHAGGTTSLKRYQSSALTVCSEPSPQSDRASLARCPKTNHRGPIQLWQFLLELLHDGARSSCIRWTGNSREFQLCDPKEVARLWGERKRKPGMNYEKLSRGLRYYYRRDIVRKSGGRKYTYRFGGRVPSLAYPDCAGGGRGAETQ
The conditions noted are these: protein: recombinant; tags: N-terminal GST; dsDNA, one strand shown. In outline:
as §1

For a further test, the target named is T5, ELF3 (Homo sapiens, UniProt P78545 1-371).
T5 sequence: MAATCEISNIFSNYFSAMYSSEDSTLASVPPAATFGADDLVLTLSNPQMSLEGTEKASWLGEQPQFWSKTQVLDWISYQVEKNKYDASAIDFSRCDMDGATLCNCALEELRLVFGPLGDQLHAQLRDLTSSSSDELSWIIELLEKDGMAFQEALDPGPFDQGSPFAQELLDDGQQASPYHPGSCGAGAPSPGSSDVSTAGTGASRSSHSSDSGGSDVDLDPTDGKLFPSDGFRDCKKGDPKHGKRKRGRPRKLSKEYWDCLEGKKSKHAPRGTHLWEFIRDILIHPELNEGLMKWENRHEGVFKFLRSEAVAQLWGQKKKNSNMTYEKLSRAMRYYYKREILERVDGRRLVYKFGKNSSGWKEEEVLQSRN
Particulars: protein: recombinant; tags: N-terminal GST; dsDNA, one strand shown. In outline: as §1

For a further test, the target named is CRX (Homo sapiens, UniProt O43186 1-299). The conditions noted are these: protein: recombinant; tags: N-terminal GST; dsDNA, one strand shown. In short, it runs like this:
as §1

The target of a further test is ETV1 (Homo sapiens, UniProt P50549 1-477). Particulars: protein: recombinant; tags: N-terminal GST; dsDNA, one strand shown. In outline:
as §1

CRX, sequence (O43186 whole entry): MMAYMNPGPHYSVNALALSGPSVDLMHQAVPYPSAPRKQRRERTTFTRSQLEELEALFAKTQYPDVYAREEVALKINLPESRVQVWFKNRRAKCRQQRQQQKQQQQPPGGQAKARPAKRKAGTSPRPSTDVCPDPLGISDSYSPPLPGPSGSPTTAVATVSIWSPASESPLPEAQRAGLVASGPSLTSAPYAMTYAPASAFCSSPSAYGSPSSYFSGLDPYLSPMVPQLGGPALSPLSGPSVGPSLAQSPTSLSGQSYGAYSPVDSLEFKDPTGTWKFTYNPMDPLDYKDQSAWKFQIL
ELF4, sequence (Q99607 whole entry): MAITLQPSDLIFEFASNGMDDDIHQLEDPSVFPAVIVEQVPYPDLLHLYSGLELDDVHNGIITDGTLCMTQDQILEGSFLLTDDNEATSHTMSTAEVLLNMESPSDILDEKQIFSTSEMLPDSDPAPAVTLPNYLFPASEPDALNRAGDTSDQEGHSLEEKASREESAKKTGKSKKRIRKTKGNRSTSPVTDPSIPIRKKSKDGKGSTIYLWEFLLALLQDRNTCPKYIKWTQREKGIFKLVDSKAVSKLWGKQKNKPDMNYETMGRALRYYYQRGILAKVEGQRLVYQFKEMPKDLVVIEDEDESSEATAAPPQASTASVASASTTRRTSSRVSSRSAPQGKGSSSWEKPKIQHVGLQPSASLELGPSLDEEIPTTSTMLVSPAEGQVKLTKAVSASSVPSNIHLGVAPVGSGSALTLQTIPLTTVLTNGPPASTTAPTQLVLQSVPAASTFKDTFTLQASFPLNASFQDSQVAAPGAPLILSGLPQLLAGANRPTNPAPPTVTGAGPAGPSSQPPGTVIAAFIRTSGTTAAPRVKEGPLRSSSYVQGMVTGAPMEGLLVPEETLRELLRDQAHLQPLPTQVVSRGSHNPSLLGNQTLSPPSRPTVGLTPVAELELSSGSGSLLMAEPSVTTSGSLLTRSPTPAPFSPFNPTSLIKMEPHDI
HSF1, sequence (Q00613 whole entry): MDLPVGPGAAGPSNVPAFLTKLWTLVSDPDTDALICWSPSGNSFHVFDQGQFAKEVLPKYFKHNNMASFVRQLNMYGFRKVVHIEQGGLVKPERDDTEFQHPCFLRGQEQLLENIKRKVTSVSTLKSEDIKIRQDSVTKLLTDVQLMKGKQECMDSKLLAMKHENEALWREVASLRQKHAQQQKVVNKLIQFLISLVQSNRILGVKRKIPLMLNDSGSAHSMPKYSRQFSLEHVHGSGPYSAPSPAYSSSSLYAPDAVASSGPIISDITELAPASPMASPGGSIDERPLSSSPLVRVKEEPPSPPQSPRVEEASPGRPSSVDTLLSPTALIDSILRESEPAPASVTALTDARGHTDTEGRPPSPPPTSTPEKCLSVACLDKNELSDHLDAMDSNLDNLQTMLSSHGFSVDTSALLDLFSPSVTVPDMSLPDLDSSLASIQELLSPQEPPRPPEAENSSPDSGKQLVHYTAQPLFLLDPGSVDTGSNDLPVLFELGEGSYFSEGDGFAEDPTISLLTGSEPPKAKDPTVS
ETV1, sequence (P50549 whole entry): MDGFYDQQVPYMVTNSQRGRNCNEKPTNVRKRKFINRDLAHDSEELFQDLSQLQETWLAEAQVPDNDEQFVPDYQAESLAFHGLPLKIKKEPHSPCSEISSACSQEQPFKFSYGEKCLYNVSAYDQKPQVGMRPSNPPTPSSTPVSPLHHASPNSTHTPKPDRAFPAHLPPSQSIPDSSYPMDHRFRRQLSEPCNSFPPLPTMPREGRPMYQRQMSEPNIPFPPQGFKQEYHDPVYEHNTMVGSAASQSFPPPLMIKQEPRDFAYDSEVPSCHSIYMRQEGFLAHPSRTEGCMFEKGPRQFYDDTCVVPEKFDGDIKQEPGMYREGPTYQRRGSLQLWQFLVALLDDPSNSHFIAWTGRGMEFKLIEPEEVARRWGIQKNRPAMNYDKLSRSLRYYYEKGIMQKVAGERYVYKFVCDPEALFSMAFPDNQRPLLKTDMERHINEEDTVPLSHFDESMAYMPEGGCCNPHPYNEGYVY
ETV5, sequence (P41161 whole entry): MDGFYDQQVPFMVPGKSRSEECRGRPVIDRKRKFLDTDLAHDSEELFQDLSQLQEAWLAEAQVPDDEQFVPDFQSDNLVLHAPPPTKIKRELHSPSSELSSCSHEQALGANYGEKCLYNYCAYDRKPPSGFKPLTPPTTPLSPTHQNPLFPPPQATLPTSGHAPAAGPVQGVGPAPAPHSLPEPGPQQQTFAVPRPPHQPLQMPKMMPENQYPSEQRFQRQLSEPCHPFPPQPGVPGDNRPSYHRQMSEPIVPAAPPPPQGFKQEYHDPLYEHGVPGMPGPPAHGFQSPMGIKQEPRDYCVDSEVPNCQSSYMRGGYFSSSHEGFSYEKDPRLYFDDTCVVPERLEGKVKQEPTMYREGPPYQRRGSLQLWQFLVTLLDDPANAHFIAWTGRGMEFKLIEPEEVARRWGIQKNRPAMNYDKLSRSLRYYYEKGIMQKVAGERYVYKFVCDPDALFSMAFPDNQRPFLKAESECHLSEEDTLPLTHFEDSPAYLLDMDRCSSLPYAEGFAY

On to ATCGAC, for which the binding signal is 1.12 fold enrichment (6-mer frequency, TF over GST control) with FEV; 1.25 fold enrichment (6-mer frequency, TF over GST control) with ETV5; 1.16 fold enrichment (6-mer frequency, TF over GST control) with HSF1; 1.13 fold enrichment (6-mer frequency, TF over GST control) in the test with SPIC; 1.21 fold enrichment (6-mer frequency, TF over GST control) in the test with ELF4; 1.26 fold enrichment (6-mer frequency, TF over GST control) with ELK4. The binding signal in the test with ETV2 was 1.23 fold enrichment (6-mer frequency, TF over GST control); with ELF3, 1.14 fold enrichment (6-mer frequency, TF over GST control); with CRX it was 1.11 fold enrichment (6-mer frequency, TF over GST control); in the test with ETV1, 1.16 fold enrichment (6-mer frequency, TF over GST control).
As for AAATCA, the binding signal was 1.2 fold enrichment (6-mer frequency, TF over GST control) with FEV; 1.26 fold enrichment (6-mer frequency, TF over GST control) in the test with ETV5; 1.17 fold enrichment (6-mer frequency, TF over GST control) with HSF1; 1.18 fold enrichment (6-mer frequency, TF over GST control) with SPIC; 1.24 fold enrichment (6-mer frequency, TF over GST control) with ELF4; 1.23 fold enrichment (6-mer frequency, TF over GST control) in the test with ELK4. The binding signal with ETV2 was 1.39 fold enrichment (6-mer frequency, TF over GST control); in the test with ELF3 it was 1.27 fold enrichment (6-mer frequency, TF over GST control); with CRX it was 1.33 fold enrichment (6-mer frequency, TF over GST control); with ETV1 it was 1.18 fold enrichment (6-mer frequency, TF over GST control).
On to CATTTA, for which the binding signal was 1.23 fold enrichment (6-mer frequency, TF over GST control) with FEV; 1.22 fold enrichment (6-mer frequency, TF over GST control) with ETV5; 1.13 fold enrichment (6-mer frequency, TF over GST control) in the test with HSF1; 1.17 fold enrichment (6-mer frequency, TF over GST control) in the test with SPIC; 1.14 fold enrichment (6-mer frequency, TF over GST control) with ELF4; 1.17 fold enrichment (6-mer frequency, TF over GST control) in the test with ELK4. Further, the binding signal with ETV2 is 1.34 fold enrichment (6-mer frequency, TF over GST control); with ELF3 it was 1.2 fold enrichment (6-mer frequency, TF over GST control); with CRX, 1.36 fold enrichment (6-mer frequency, TF over GST control); with ETV1, 1.22 fold enrichment (6-mer frequency, TF over GST control).
TGCTCT: the binding signal was 1.37 fold enrichment (6-mer frequency, TF over GST control) in the test with FEV; 1.37 fold enrichment (6-mer frequency, TF over GST control) with ETV5; 1.3 fold enrichment (6-mer frequency, TF over GST control) in the test with HSF1; 1.2 fold enrichment (6-mer frequency, TF over GST control) with SPIC; 1.36 fold enrichment (6-mer frequency, TF over GST control) with ELF4; 1.38 fold enrichment (6-mer frequency, TF over GST control) with ELK4. Besides, the binding signal in the test with ETV2 was 1.47 fold enrichment (6-mer frequency, TF over GST control); in the test with ELF3 it was 1.36 fold enrichment (6-mer frequency, TF over GST control); with CRX, 1.24 fold enrichment (6-mer frequency, TF over GST control); in the test with ETV1, 1.33 fold enrichment (6-mer frequency, TF over GST control).
In the case of AAAACG, the binding signal in the test with FEV was 1.18 fold enrichment (6-mer frequency, TF over GST control); with ETV5 it was 1.29 fold enrichment (6-mer frequency, TF over GST control); with HSF1, 1.06 fold enrichment (6-mer frequency, TF over GST control); in the test with SPIC, 1.3 fold enrichment (6-mer frequency, TF over GST control); with ELF4 it was 1.22 fold enrichment (6-mer frequency, TF over GST control); with ELK4, 1.19 fold enrichment (6-mer frequency, TF over GST control). The binding signal with ETV2 was 1.24 fold enrichment (6-mer frequency, TF over GST control); with ELF3, 1.16 fold enrichment (6-mer frequency, TF over GST control); with CRX, 1.05 fold enrichment (6-mer frequency, TF over GST control); in the test with ETV1 it was 1.21 fold enrichment (6-mer frequency, TF over GST control).
On to CCCTCG, for which the binding signal in the test with FEV was 1.19 fold enrichment (6-mer frequency, TF over GST control); with ETV5 it was 1.19 fold enrichment (6-mer frequency, TF over GST control); in the test with HSF1 it was 1.22 fold enrichment (6-mer frequency, TF over GST control); with SPIC, 1.25 fold enrichment (6-mer frequency, TF over GST control); with ELF4, 1.36 fold enrichment (6-mer frequency, TF over GST control); with ELK4 it was 1.36 fold enrichment (6-mer frequency, TF over GST control). The binding signal in the test with ETV2 was 1.25 fold enrichment (6-mer frequency, TF over GST control); with ELF3 it was 1.17 fold enrichment (6-mer frequency, TF over GST control); with CRX it was 1.06 fold enrichment (6-mer frequency, TF over GST control); in the test with ETV1 it was 1.25 fold enrichment (6-mer frequency, TF over GST control).
As for TAAAAC, the binding signal with FEV is 1.22 fold enrichment (6-mer frequency, TF over GST control); in the test with ETV5, 1.18 fold enrichment (6-mer frequency, TF over GST control); with HSF1, 1.32 fold enrichment (6-mer frequency, TF over GST control); in the test with SPIC, 1.29 fold enrichment (6-mer frequency, TF over GST control); with ELF4, 1.16 fold enrichment (6-mer frequency, TF over GST control); with ELK4, 1.15 fold enrichment (6-mer frequency, TF over GST control). Also, the binding signal was 1.17 fold enrichment (6-mer frequency, TF over GST control) in the test with ETV2; 1.14 fold enrichment (6-mer frequency, TF over GST control) with ELF3; 1.66 fold enrichment (6-mer frequency, TF over GST control) with CRX; 1.18 fold enrichment (6-mer frequency, TF over GST control) with ETV1.
Consider TTCCGA, for which the binding signal is 1.81 fold enrichment (6-mer frequency, TF over GST control) with FEV; 1.57 fold enrichment (6-mer frequency, TF over GST control) in the test with ETV5; 1.35 fold enrichment (6-mer frequency, TF over GST control) in the test with HSF1; 1.61 fold enrichment (6-mer frequency, TF over GST control) in the test with SPIC; 1.44 fold enrichment (6-mer frequency, TF over GST control) with ELF4; 1.46 fold enrichment (6-mer frequency, TF over GST control) with ELK4. For the same sequence, the binding signal in the test with ETV2 is 1.7 fold enrichment (6-mer frequency, TF over GST control); with ELF3, 1.5 fold enrichment (6-mer frequency, TF over GST control); in the test with CRX, 1.19 fold enrichment (6-mer frequency, TF over GST control); in the test with ETV1 it was 1.63 fold enrichment (6-mer frequency, TF over GST control).
